Laboratory results from PubChem BioAssay (EPA / NIEHS).
Activity calls are given as the source filed them. Rule for the calls: active = hit-call score of the fitted dose curve at least 0.9, where 1 is the maximum; inactive = score below 0.9.

Experiments:
[1] = ATG_CRE_CIS: Attagene CIS-FACTORIAL HepG2 Assay for human cAMP Responsive Element (CRE) binding protein 3 (AID 2282926); conditions: HepG2 CRE cis-reporter, Attagene multiplexed mRNA; actives raise or lower the signal
Procedure, shortened: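 HepG2 cells transiently transfected with a multiplexed reporter library (CRE-driven unit among them) were dosed for 24 h. Reporter mRNA was quantified by RT-PCR, fluorescent labelling, HpaI digestion and capillary electrophoresis, with bidirectional fitting against DMSO baseline.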

[2] = biological target: CCAAT/enhancer-binding protein beta (Homo sapiens) (UniProt P17676); test: ATG_C_EBP_CIS: Attagene CIS-FACTORIAL HepG2 Assay for human CCAAT/Enhancer Binding Protein (C/EBP) beta (AID 2282927); conditions: HepG2 Attagene cis-factorial transcription factor reporter; actives raise or lower the signal
CCAAT/enhancer-binding protein beta (Homo sapiens), sequence (P17676 whole entry, looked up): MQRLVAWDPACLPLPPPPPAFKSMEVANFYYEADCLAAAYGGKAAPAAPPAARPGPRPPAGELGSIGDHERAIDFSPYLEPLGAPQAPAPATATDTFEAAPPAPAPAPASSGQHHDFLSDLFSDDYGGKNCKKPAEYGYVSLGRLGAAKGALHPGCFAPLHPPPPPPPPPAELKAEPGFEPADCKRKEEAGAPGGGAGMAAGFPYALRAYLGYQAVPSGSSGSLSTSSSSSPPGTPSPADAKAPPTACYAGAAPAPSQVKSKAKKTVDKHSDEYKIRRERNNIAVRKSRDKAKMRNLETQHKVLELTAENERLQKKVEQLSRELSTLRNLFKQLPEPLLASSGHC
Procedure, shortened: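 Changes in reporter mRNA, rather than exogenous chimeric receptor activity, reflect native C/EBP signalling in transfected HepG2 cells dosed for 24 h; transcripts are detected by RT-PCR and capillary electrophoresis.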

[3] = ATG_CMV_CIS: Attagene CIS-FACTORIAL HepG2 Assay for human CMV (Internal Marker) (AID 2282928); conditions: HepG2 CMV promoter reporter, transcription factor profiling; actives raise or lower the signal;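 note: endpoint acts as a background internal control marker rather than a target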
Procedure, shortened: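 CMV internal-marker background readout in transiently transfected HepG2 cells bearing cis-regulated reporter units. Reporter mRNA is measured 24 h after dosing by RT-PCR and capillary electrophoresis, with bidirectional fitting against DMSO.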

[4] = ATG_DR4_LXR_CIS: Attagene CIS-FACTORIAL HepG2 Assay for human Liver X Receptor (LXR), DR4 submotif (AID 2282929); conditions: HepG2 Attagene DR4 cis-reporter, mRNA transcription; actives raise or lower the signal
Procedure, shortened: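 After transient transfection with multiplexed cis-promoter reporter units, HepG2 cells received test chemicals for 24 h. Reporter mRNA induction, detected by fluorescence after RT-PCR and capillary electrophoresis, was scored relative to DMSO.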

[5] = ATG_AP_2_CIS: Attagene CIS-FACTORIAL HepG2 Assay for human Activator Protein 2 (AP-2) (AID 2282932); conditions: HepG2 AP-2 cis-reporter, Attagene transcription factor profiling; actives raise or lower the signal
Procedure, shortened: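 HepG2, transient MRTU transfection, cis-regulated reporters; 24 h compound exposure; RNA isolated, RT-PCR, 6-FAM labelling, HpaI digest, CE fluorescence. DMSO = negative control/baseline, bidirectional fit.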

[6] = ATG_E_Box_CIS: Attagene CIS-FACTORIAL HepG2 Assay for human Enhancer Box (E-box) (AID 2282936); conditions: HepG2 E-box cis-reporter transcription, actives raise or lower the signal
Procedure, shortened: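 Cells: HepG2 (human liver), transient MRTU transfection. Exposure 24 h. RNA → oligo(dT) RT → PCR → 6-FAM label → HpaI → CE. Activity fitted both directions relative to DMSO.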

[7] = ATG_EGR_CIS: Attagene CIS-FACTORIAL HepG2 Assay for human Early Growth Response 1 (EGR1) (AID 2282938); conditions: HepG2 Attagene CIS-FACTORIAL EGR reporter mRNA; actives raise or lower the signal
Procedure, shortened: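 Fluorescent capillary-electrophoresis signal of reporter cDNA fragments serves as read-out. HepG2 cells bear transiently transfected cis-promoter reporter units and are exposed 24 h; gain- or loss-of-signal is fitted against DMSO.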

[8] = ATG_M_19_CIS: Attagene CIS-FACTORIAL HepG2 Assay for M19 Transcription Factor (Internal Marker) (AID 2282939); conditions: HepG2 Attagene CIS-FACTORIAL M19 internal marker reporter; actives raise or lower the signal
Procedure, shortened: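 HepG2 cells transiently transfected with cis-regulated multiple reporter transcription units were dosed for 24 h; reporter mRNA was quantified by RT-PCR, 6-FAM primer-extension labelling, HpaI digestion and capillary electrophoresis, with bidirectional fitting against DMSO baseline.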

[9] = ATG_Ets_CIS: Attagene CIS-FACTORIAL HepG2 Assay for human Erythroblast Transformation Specific (ETS) (AID 2282941); conditions: HepG2 ETS cis-reporter transcription, actives raise or lower the signal
Procedure, shortened: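 HepG2 cells transfected with multiple cis-regulated reporter units measuring endogenous ETS-driven transcription, 24 h after dosing. Reporter mRNA quantified by RT-PCR with capillary electrophoresis; bidirectional fit relative to DMSO.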

[10] = biological target: Hepatocyte nuclear factor 3-beta (Homo sapiens) (UniProt Q9Y261); test: ATG_FoxA2_CIS: Attagene CIS-FACTORIAL HepG2 Assay for human Forkhead box A2 (FOXA2) (AID 2282942); conditions: HepG2 cis-reporter transcription factor activity, 24 h; actives raise or lower the signal
Hepatocyte nuclear factor 3-beta (Homo sapiens), sequence (Q9Y261 whole entry, looked up, the tested form may be a part): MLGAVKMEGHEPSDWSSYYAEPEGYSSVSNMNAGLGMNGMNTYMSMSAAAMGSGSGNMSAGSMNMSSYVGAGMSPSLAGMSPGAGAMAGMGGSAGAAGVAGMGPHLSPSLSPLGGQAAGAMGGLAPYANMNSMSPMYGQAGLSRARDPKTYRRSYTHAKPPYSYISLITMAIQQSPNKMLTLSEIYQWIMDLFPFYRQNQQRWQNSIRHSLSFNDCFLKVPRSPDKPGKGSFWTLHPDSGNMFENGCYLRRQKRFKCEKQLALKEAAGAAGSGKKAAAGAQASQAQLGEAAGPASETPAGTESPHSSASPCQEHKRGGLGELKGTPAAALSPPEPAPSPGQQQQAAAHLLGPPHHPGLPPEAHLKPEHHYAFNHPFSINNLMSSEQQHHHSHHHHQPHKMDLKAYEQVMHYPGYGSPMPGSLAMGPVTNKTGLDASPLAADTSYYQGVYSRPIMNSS
Procedure, shortened: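 Fluorescence signal of reporter cDNA fragments, separated by capillary electrophoresis, reflects endogenous transcription factor activity in transfected HepG2 after 24 h. Both increases and decreases fitted against DMSO.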

[11] = ATG_FoxO_CIS: Attagene CIS-FACTORIAL HepG2 Assay for human Forkhead box O (FoxO) (AID 2282943); conditions: HepG2 Attagene cis-reporter, FoxO element, mRNA; actives raise or lower the signal
Procedure, shortened: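 Human hepatoma HepG2 cells carry transiently introduced reporter transcription units controlled by cis promoter elements. Chemical treatment lasted 24 h, and mRNA signal was compared with DMSO.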

[12] = ATG_GATA_CIS: Attagene CIS-FACTORIAL HepG2 Assay for human GATA Binding Protein (AID 2282944); conditions: HepG2 GATA cis-element reporter, Attagene multiplex mRNA; actives raise or lower the signal
Procedure, shortened: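 HepG2 cells transiently transfected with multiplexed cis-element reporter units reflecting endogenous transcription factor activity; reporter mRNA measured after 24 h dosing by RT-PCR, 6-FAM labeling, HpaI digestion and capillary electrophoresis. Bidirectional fitting versus DMSO baseline.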

[13] = ATG_M_32_CIS: Attagene CIS-FACTORIAL HepG2 Assay for M32 Transcription Factor (Internal Marker) (AID 2282949); conditions: HepG2 Attagene cis-factorial M32 reporter, mRNA; actives raise or lower the signal;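 note: background control marker of the multiplexed CIS panel rather than a real target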
Procedure, shortened: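 Fluorescent capillary electrophoresis peaks of HpaI-digested, FAM-labelled RT-PCR reporter products give the signal. Source: transiently transfected human liver HepG2 cells, 24 h after chemical dosing; bidirectional fitting against DMSO.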

[14] = ATG_M_06_CIS: Attagene CIS-FACTORIAL HepG2 Assay for M06 Transcription Factor (Internal Marker) (AID 2282950); conditions: HepG2 Attagene CIS-FACTORIAL M06 internal marker reporter; actives raise or lower the signal
Procedure, shortened: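 HepG2 cells transiently transfected with cis-regulated multiple reporter transcription units were exposed to chemical for 24 h; reporter mRNA was quantified by RT-PCR, 6-FAM primer labelling, HpaI digestion and capillary electrophoresis, fitted bidirectionally against DMSO.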

[15] = ATG_PXRE_CIS: Attagene CIS-FACTORIAL HepG2 Assay for human Pregnane X Receptor Element (PXRE) (AID 2282957); conditions: HepG2 Attagene CIS-FACTORIAL PXRE reporter, mRNA; actives raise or lower the signal
Procedure, shortened: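 HepG2 cells transiently transfected with cis-regulated multiple reporter transcription units; endogenous factor activity measured as reporter mRNA 24 h after dosing. RT-PCR, fluorescent primer extension, HpaI digestion, capillary electrophoresis; bidirectional fit versus DMSO baseline.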

[16] = ATG_Sox_CIS: Attagene CIS-FACTORIAL HepG2 Assay for human SRY-box transcription factor (SOX) (AID 2282960); conditions: HepG2 Attagene cis-factorial SOX reporter, mRNA; actives raise or lower the signal
Procedure, shortened: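 Using transiently transfected HepG2 cells, reporter transcription driven by cis elements was assessed 24 h after dosing. Signal was fluorescence of capillary-separated RT-PCR products, with DMSO defining baseline activity.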

[17] = biological target: Transcription factor Sp1 (Homo sapiens) (UniProt P08047); test: ATG_Sp1_CIS: Attagene CIS-FACTORIAL HepG2 Assay for human Specificity Protein 1 (Sp1) (AID 2282961); conditions: HepG2 Sp1 cis-reporter transcription, actives raise or lower the signal
Transcription factor Sp1 (Homo sapiens), sequence (P08047 whole entry, looked up): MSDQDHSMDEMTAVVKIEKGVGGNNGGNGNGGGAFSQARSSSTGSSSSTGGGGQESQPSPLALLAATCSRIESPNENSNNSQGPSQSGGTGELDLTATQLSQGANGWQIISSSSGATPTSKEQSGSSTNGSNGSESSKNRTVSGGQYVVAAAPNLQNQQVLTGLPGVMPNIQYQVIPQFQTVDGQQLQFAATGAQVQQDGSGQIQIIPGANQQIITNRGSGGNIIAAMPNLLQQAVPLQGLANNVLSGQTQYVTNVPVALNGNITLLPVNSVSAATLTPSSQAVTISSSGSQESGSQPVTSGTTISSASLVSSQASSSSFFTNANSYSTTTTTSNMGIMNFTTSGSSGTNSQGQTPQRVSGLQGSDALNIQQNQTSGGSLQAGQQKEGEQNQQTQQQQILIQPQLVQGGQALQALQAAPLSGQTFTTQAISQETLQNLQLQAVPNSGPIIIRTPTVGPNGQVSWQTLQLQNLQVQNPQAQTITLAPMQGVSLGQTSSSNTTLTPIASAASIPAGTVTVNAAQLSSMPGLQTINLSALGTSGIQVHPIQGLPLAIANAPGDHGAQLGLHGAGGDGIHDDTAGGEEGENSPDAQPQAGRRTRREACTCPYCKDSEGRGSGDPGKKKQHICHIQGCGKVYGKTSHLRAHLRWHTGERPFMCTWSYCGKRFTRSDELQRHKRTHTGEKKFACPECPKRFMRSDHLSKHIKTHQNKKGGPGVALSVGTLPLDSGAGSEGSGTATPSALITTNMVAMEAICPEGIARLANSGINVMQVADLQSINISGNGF
Procedure, shortened: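 After transient transfection of HepG2 cells with cis-promoter reporter units and 24 h chemical treatment, reporter transcripts were quantified by RT-PCR and capillary electrophoresis fluorescence. Gain- and loss-of-signal fitted against DMSO.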

[18] = ATG_SREBP_CIS: Attagene CIS-FACTORIAL HepG2 Assay for human Sterol Regulatory Element Binding (SREBP) (AID 2282962); conditions: HepG2 Attagene cis-factorial SREBP reporter, mRNA; actives raise or lower the signal
Procedure, shortened: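 HepG2 cells transiently transfected with multiplexed cis-promoter reporter units sensing endogenous transcription factors; reporter mRNA measured 24 h after dosing by RT-PCR, 6-FAM labeling, HpaI digestion and capillary electrophoresis. Bidirectional fit versus DMSO.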

[19] = biological target: Signal transducer and activator of transcription 3 (Homo sapiens) (UniProt P40763); test: ATG_STAT3_CIS: Attagene CIS-FACTORIAL HepG2 Assay for human Signal Transducer and Activator of Transcription 3 (STAT3) (AID 2282963); conditions: HepG2, Attagene cis-factorial STAT3 reporter transcription; actives raise or lower the signal
Signal transducer and activator of transcription 3 (Homo sapiens), sequence (P40763 whole entry, looked up): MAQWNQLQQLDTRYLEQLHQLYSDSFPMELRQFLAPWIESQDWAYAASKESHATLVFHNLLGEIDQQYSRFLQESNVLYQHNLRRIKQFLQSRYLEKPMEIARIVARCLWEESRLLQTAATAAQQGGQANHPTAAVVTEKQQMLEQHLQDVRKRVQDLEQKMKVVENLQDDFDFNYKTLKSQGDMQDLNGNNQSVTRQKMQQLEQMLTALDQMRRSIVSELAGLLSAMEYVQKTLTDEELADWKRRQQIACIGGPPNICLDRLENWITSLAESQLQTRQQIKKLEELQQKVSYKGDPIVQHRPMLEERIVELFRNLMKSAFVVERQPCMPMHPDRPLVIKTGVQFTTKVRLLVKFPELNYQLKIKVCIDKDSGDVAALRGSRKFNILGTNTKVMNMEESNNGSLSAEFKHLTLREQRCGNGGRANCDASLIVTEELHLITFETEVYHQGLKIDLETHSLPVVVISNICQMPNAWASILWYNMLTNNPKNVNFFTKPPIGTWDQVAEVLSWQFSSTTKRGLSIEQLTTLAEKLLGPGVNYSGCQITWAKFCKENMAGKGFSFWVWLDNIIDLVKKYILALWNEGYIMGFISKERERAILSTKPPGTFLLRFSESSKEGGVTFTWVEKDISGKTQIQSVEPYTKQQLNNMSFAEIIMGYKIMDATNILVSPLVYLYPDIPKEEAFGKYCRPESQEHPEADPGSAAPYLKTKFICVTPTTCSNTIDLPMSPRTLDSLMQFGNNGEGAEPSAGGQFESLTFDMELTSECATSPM
Procedure, shortened: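 Endogenous STAT3-responsive cis-element activity was read in transiently transfected HepG2 cells after 24 h treatment. Reporter transcripts were quantified via RT-PCR and capillary electrophoresis, with DMSO as negative control and bidirectional curve fitting.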

[20] = ATG_TA_CIS: Attagene CIS-FACTORIAL HepG2 Assay for human TA Basal Promoter (AID 2282964); conditions: HepG2 Attagene CIS-factorial TA basal promoter reporter; actives raise or lower the signal
Procedure, shortened: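 HepG2 cells transiently transfected with multiplexed cis-promoter reporter units, dosed 24 h. Reporter mRNA measured by RT-PCR, 6-FAM labelling, HpaI digestion and capillary electrophoresis; bidirectional fit versus DMSO baseline, serving as background control.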

## CCNCC
[1]
  outcome: inactive
[2]
  outcome: inactive
[3]
  outcome: inactive
[4]
  outcome: inactive
[5]
  outcome: inactive
[6]
  outcome: inactive
[7]
  outcome: inactive
[8]
  outcome: inactive
[9]
  outcome: inactive
[10]
  outcome: inactive
[11]
  outcome: inactive
[12]
  outcome: inactive
[13]
  outcome: inactive
[14]
  outcome: inactive
[15]
  outcome: inactive
[16]
  outcome: inactive
[17]
  outcome: inactive
[18]
  outcome: inactive
[19]
  outcome: inactive
[20]
  outcome: inactive

## O=[N+]([O-])c1ccc(Cl)cc1
[1]
  outcome: inactive
[2]
  outcome: inactive
[3]
  outcome: inactive
[4]
  outcome: inactive
[5]
  outcome: inactive
[6]
  outcome: inactive
[7]
  outcome: inactive
[8]
  outcome: inactive
[9]
  outcome: inactive
[10]
  outcome: inactive
[11]
  outcome: inactive
[12]
  outcome: inactive
[13]
  outcome: inactive
[14]
  outcome: inactive
[15]
  outcome: inactive
[16]
  outcome: inactive
[17]
  outcome: inactive
[18]
  outcome: inactive
[19]
  outcome: inactive
[20]
  outcome: inactive

## BrCBr
[1]
  outcome: inactive
[2]
  outcome: inactive
[3]
  outcome: inactive
[4]
  outcome: inactive
[5]
  outcome: inactive
[6]
  outcome: inactive
[7]
  outcome: inactive
[8]
  outcome: inactive
[9]
  outcome: inactive
[10]
  outcome: inactive
[11]
  outcome: inactive
[12]
  outcome: inactive
[13]
  outcome: inactive
[14]
  outcome: inactive
[15]
  outcome: inactive
[16]
  outcome: inactive
[17]
  outcome: inactive
[18]
  outcome: inactive
[19]
  outcome: inactive
[20]
  outcome: inactive

## O=S(=O)(O)OOS(=O)(=O)O
[1]
  outcome: inactive
[2]
  outcome: inactive
[3]
  outcome: inactive
[4]
  outcome: inactive
[5]
  outcome: inactive
[6]
  outcome: inactive
[7]
  outcome: inactive
[8]
  outcome: inactive
[9]
  outcome: inactive
[10]
  outcome: inactive
[11]
  outcome: inactive
[12]
  outcome: inactive
[13]
  outcome: inactive
[14]
  outcome: inactive
[15]
  AC50: 56.7 µM (active)
[16]
  outcome: inactive
[17]
  outcome: inactive
[18]
  outcome: inactive
[19]
  outcome: inactive
[20]
  outcome: inactive

## C[N+](C)(C)CC(=O)[O-]
[1]
  outcome: inactive
[2]
  outcome: inactive
[3]
  outcome: inactive
[4]
  outcome: inactive
[5]
  outcome: inactive
[6]
  outcome: inactive
[7]
  outcome: inactive
[8]
  outcome: inactive
[9]
  outcome: inactive
[10]
  outcome: inactive
[11]
  outcome: inactive
[12]
  outcome: inactive
[13]
  outcome: inactive
[14]
  outcome: inactive
[15]
  outcome: inactive
[16]
  outcome: inactive
[17]
  outcome: inactive
[18]
  outcome: inactive
[19]
  outcome: inactive
[20]
  outcome: inactive

## O=C1C=CC(=O)C=C1
[1]
  outcome: inactive
[2]
  outcome: inactive
[3]
  outcome: inactive
[4]
  outcome: inactive
[5]
  outcome: inactive
[6]
  outcome: inactive
[7]
  outcome: inactive
[8]
  outcome: inactive
[9]
  outcome: inactive
[10]
  outcome: inactive
[11]
  outcome: inactive
[12]
  outcome: inactive
[13]
  outcome: inactive
[14]
  outcome: inactive
[15]
  AC50: 26.4 µM (active)
[16]
  outcome: inactive
[17]
  outcome: inactive
[18]
  outcome: inactive
[19]
  outcome: inactive
[20]
  outcome: inactive

## CC(Cc1ccc(C(C)(C)C)cc1)CN1C[C@@H](C)O[C@@H](C)C1 (stereo not given in full)
[1]
  outcome: inactive
[2]
  outcome: inactive
[3]
  AC50: 38.6 µM (active)
[4]
  outcome: inactive
[5]
  outcome: inactive
[6]
  outcome: inactive
[7]
  outcome: inactive
[8]
  outcome: inactive
[9]
  outcome: inactive
[10]
  outcome: inactive
[11]
  outcome: inactive
[12]
  outcome: inactive
[13]
  outcome: inactive
[14]
  outcome: inactive
[15]
  AC50: 4.18 µM (active)
[16]
  AC50: 24.7 µM (active)
[17]
  outcome: inactive
[18]
  outcome: inactive
[19]
  outcome: inactive
[20]
  outcome: inactive
